Screening data: PubChem BioAssay, National Center for Advancing Translational Sciences (NCATS)
The list is not random: actives were taken first. Their share in the collection is about 2.8%.
PI5P4K alpha inh = inhibitors of human PI5P4K alpha; PI5P4Kalpha enzyme, ADP-Glo luminescence, 60 min; active compounds read low; max response, %; actives 1.2% (n = 330,000); AID 652105; active = max response of -50% or lower; inconclusive = between -30% and -50%; inactive = -30% or higher; note: value at the top dose of about 77 µM; % is set by controls: 0 for no effect and ±100 for the full control effect
Target sequence (P48426 whole entry, looked up): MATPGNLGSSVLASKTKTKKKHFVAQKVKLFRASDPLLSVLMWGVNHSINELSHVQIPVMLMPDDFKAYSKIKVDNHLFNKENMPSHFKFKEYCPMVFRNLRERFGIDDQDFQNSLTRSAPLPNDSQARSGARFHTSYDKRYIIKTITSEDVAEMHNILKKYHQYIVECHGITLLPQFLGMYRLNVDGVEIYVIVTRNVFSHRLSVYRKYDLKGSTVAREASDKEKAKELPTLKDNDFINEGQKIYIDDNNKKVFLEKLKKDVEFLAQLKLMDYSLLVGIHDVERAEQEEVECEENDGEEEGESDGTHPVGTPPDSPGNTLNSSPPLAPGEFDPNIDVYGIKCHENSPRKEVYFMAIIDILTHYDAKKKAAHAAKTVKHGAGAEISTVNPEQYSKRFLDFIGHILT
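qHTS, 1536-well: enzyme/substrate mix, compound by pin tool, 5 microM ATP final; RT 60 min; ADP-Glo reagents 1 (45 min) then 2 (30 min); luminescence.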
Pol beta inh = DNA polymerase beta (human) inhibition. Potency, µM (top dose mostly 114 µM), for inactives: at the top dose activity change, negative = inhibition, hits mostly inhibitors. Pol beta primer extension/strand displacement, fluorescence kinetic. P06746. AID 485314. actives 1.3% (n = 340,000); note: potency is the fitted concentration of half-maximal effect; % is set by controls: 0 for no effect and ±100 for the full control effect
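Homogeneous kinetic assay of primer extension and strand displacement by 10 nM Pol beta, preincubated 15 min at room temperature with compound before 50 nM substrate (final) was added. Read at 0 and 10 min; four-parameter Hill fit.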
Pol iota inh = DNA polymerase iota (human) inhibition; Pol iota fluorescent replication assay, 10 min; Potency, µM (doses to about 115 µM), without a hit: at the top dose activity, negative = inhibition, hits mostly inhibitors; actives 1% (n = 390,000); AID 588590; note: potency is the fitted concentration of half-maximal effect
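Fluorescent replication assay read twice, at 0 min and 10 min after adding 50 nM (final) substrate. Enzyme (10 nM) and compounds were first incubated 15 min at room temperature; enzyme-free buffer wells were negative controls.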
POLH inh = blocks human DNA polymerase eta activity; actives 1.2% (n = 390,000); recombinant Pol eta, fluorescent DNA replication assay; Potency, µM (series often up to 114 µM), without a hit: top-dose activity change, negative = inhibition, actives largely listed as inhibitors; Q9Y253; AID 588591; note: potency is the fitted concentration of half-maximal effect; % is set by controls: 0 for no effect and ±100 for the full control effect
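Pol eta (10 nM) was preincubated with compounds for 15 min at room temperature, after which fluorescent replication substrate (50 nM final) was added to start the reaction. Fluorescence was read kinetically at 0 and 10 min.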
WRN inhibitor = WRN helicase (human) inhibition. WRN helicase unwinding, fluorescent forked duplex, kinetic. Potency, µM (titrated, usually from 114 µM), for the others: at the highest dose activity change, negative = inhibition, hits mostly inhibitors. actives 0.46% (n = 360,000). Q14191; note: potency is the fitted concentration of half-maximal effect; % is set by controls: 0 for no effect and ±100 for the full control effect; nearly all actives have a fitted effect of over 55% in size
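WRN at 20 nM final was preincubated with compound for 15 min at room temperature; reaction started with 100 nM forked duplex oligonucleotide carrying fluorophore and quencher plus 2 mM ATP (final). Unwinding followed kinetically by red fluorescence (ex 525/em 598 nm).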
Pol kappa inh = DNA polymerase kappa (human) inhibition; Q9UBT6; purified Pol kappa, fluorescent DNA synthesis assay, 10 min; Potency, µM (highest dose often 107 µM), for inactives: at the highest dose activity, negative = inhibition, most hits filed as inhibitors; actives 0.53% (n = 400,000); AID 588579; note: potency is the fitted concentration of half-maximal effect; % is set by controls: 0 for no effect and ±100 for the full control effect
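Fluorescent qHTS in 1536-well format: enzyme (10 nM) and compound sat 15 min at room temperature before 50 nM substrate (final) was added. Signal taken at 0 and 10 min; no-enzyme buffer wells were negative controls.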
Numbers without * were called inactive; ? = inconclusive; . = not tested or not shown; ! = not confirmed by another sample; [ ] = dose if it differs, or a comment. Unless noted, calls come from the whole dose curve; as a rule, active = well fitted curve in the direction sought with a large enough effect; inconclusive = small, poorly fitted or top-dose-only effect, or another doubt; inactive = no such curve, though single readings can be large; an effect the other way counts as inactive or inconclusive.

SMILES | PI5P4K alpha inh | Pol beta inh | Pol iota inh | POLH inh | WRN inhibitor | Pol kappa inh
COCCNC(=O)Cn1cc(/C=N/NC(=O)c2ccc(Oc3ccc(O)cc3)cc2)c2ccccc21 | -107* | -1% | 41% | -12% | -13% | -5%
COc1cc(OC)c(NC(=O)CCn2cccn2)cc1Cl | . | 3% | -5% | -8% | . | -17%
COc1cc2ccccc2cc1C(=O)OCC(=O)Nc1ccc(Br)cc1 | . | . | . | . | . | 89µM*
COC(=O)C1=C(C)N(Cc2ccc(C)cc2)C(=O)/C1=C\c1ccc(O)c(OC)c1 | 1 | 8% | 2% | -18% | -22%[57.1 µM] | -15%
Cc1cccc(C)c1Nc1nn2c(=O)c3cc4c(cc3nc2s1)OCO4 | . | -17% | -17% | -13% | . | -7%
O=C1/C(=C/c2ccccn2)SC(=S)N1Nc1ncc(C(F)(F)F)cc1Cl | -66* | . | ? | -26% | -14% | -11%
CCOC(=O)CSc1nc2cc(OC)ccc2cc1C#N | . | 0% | -15% | -14% | 5% | ?
CCOc1ccccc1NC(=O)CSc1nc2cc(OC)c(OC)cc2c2nc(CCn3c(C)nc4ccccc43)nn12 | . | -19% | -13% | . | . | -20%
COc1cccc(/C=N/NC(=O)c2c(C)nc3ccc(Br)cn23)c1O | 4 | 79µM* | ? | 9% | -11% | -10%
C=CCn1c(SCC(=O)Nc2ccc(F)cc2)nc2cc(C(=O)O)ccc2c1=O | -51* | -21% | -6% | -4% | -18% | -10%
O=c1c(/C=C(\O)c2ccccc2)nc2ccccc2n1-c1ccccc1 | 1 | -1% | -1% | -16% | 56µM* | -15%
CCOc1ccc(C2CC(=O)n3nc(-c4ccc(C)cc4)nc3S2)cc1 (stereo unspecified) | . | 22% | 2% | -2% | . | 2%
COc1ccc2[nH]c3c(NCc4ccco4)ncnc3c2c1 | . | ? | 79µM*! | ? | -34% | -22%
COC(=O)C1=C(C)N(Cc2ccccc2)C(=NCc2ccco2)N[C@H]1c1ccc(Br)cc1 | . | 1% | . | . | . | .
COCCCN1C(=O)C2C(C(=O)Nc3cc(C)cc(C)c3)C3C=CC2(O3)C1C(=O)NC1CCCCC1 (stereo unspecified) | -10 | 18% | 13µM* | 22µM* | ? | -40%
CCOc1ccccc1NC(=O)C(OC(=O)c1ccc(NC(=O)CC#N)cc1)c1ccccc1 (stereo unspecified) | ? | . | ? | ? | -15% | -30%
COc1cc(NC(=O)COc2ccc(-n3cnnn3)cc2)c(OC)cc1Cl | ? | -28% | -51% | -4% | -10% | -25%
CCOC(=O)c1sc2nc(CSc3ccccc3Cl)[nH]c(=O)c2c1C | -16 | -20% | 2% | -1% | 3% | -15%
Cc1ccc(N2CC(C(=O)Nc3nnc(SCC(N)=O)s3)CC2=O)cc1 (stereo unspecified) | -11 | 15% | 45% | -13% | -25% | -11%
CC(=O)N1c2ccccc2CC1C(=O)N1CCN(c2ccccc2)CC1 (stereo unspecified) | . | 2% | -7% | -16% | . | -6%[60.1 µM]
Cc1ccc(NC(=O)c2cc(N3C(=O)C=CC3=O)ccc2N2CCOCC2)cc1Cl | -76* | -2% | 23% | -17% | ? | 1%
O=[N+]([O-])c1ccc(-[n+]2ccc3ccccc3c2)c([N+](=O)[O-])c1 | ? | . | ? | -25% | -12%[11.6 µM] | 79µM*
O=c1cc(-c2cccc(O)c2)oc2c(O)c(O)ccc12 | . | . | . | . | . | 2.8µM*
CCOC(=O)c1cccc(-n2cccc2/C=C2\NC(=O)N(CC(=O)O)C2=O)c1 | . | . | 41% | -15% | . | -2%
Cc1ccc(C)c(-n2c(N)c(C#N)c3nc4ccccc4nc32)c1 | . | 3% | 25µM* | -3% | . | -28%
CCOC(=O)N1CCN(Cc2nc3cc(NC(=O)c4ccc([N+](=O)[O-])cc4)ccc3n2C(C)C)CC1 | . | 1% | -14% | -10% | . | 6%
O=C1c2c(O)cccc2Cc2cccc(O)c21 | -3 | . | 8% | -21% | -6% | 22µM*!
